CXXC DNA block: qHTS Fluorescence Polarization Assay for Inhibitors of MLL CXXC domain - DNA interaction; hit rate 0.037% among 290,000; AID 2662, 2010; Potency, µM (highest dose often 115 µM), actives largely listed as inhibitors; MLL-CXXC / FITC-HOXA9 DNA fluorescence polarization; active means well fitted inhibition curve with a large enough effect in the polarisation, with a control signal flat, not every such curve was filed as active; inconclusive means small, poorly fitted or top-dose-only effect, or effect the other way, or a change in a side signal; inactive means no such curve, though single readings can be large or run the other way; the % refers to the polarisation
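Fluorescence polarization: 7 uM MLL-CXXC (stock) preincubated 5 min with compounds, then 50 nM fluorescein-HOX-A9 DNA (stock) added; 30 min ambient. Buffer 50 mM Tris-HCl pH 7.5, 50 mM NaCl, 1 mM DTT, 0.05% BSA.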
Menin-MLL FL inh: qHTS Assay for Inhibitors Targeting the Menin-MLL Interaction in MLL Related Leukemias: Competition With Fluorescein Labeled MLL-derived Peptide | Fluorescence polarization, fluorescein-MLL peptide displacement from menin | FP activity change, % at 61.4 µM | 290,000 tested, under 10 active | AID 1766, 2009; active means well fitted curve in the direction sought with a large enough effect in the polarisation, not every such curve was filed as active; inconclusive means small, poorly fitted or top-dose-only effect, or effect the other way, or a change in a side signal; inactive means no such curve, though single readings can be large or run the other way; the % refers to the polarisation
KCNH2 3.1 inh: qHTS for Inhibitors of KCHN2 3.1: Mutant qHTS; hit rate 0.95% among 340,000; Potassium voltage-gated channel subfamily H member 2, brain isoform KCNH2 3.1 (human); activity change, % (tested at about 1.8 µM); U2OS KCNH2 3.1, thallium flux FluxOr; stronger effect = lower value;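 active means maximum activity change below -70%; inconclusive means maximum activity change from -70% to -50%; inactive means maximum activity change above -50%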;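 further: thallium influx rate constant from kinetic fluorescence after stimulation buffer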
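Kinetic fluorescence (2 min after stimulation buffer) measures Tl+ influx through KCNH2 3.1 expressed by viral transduction in U2OS cells; the rate constant is normalized against DMSO controls serving as positive and negative references.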
hERG WT inh: qHTS for Inhibitors of KCHN2 3.1: Wildtype qHTS; hit rate 0.37% among 340,000; U2OS, BacMam KCNH2, thallium flux FluxOr; stronger effect = lower value; Voltage-gated inwardly rectifying potassium channel KCNH2 (Homo sapiens), Q12809; AID 720551, 2013; activity change, % at 1.84 µM;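 active means maximum activity change below -70%; inconclusive means maximum activity change between -70% and -50%; inactive means maximum activity change above -50%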
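U2OS cells transduced with wild-type KCNH2 virus are loaded with FluxOr dye for 45 min, and thallium flux is measured in kinetic reads before and after stimulation buffer. Rate constants are normalized to DMSO controls.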
Menin MLL FP TR: qHTS Assay for Inhibitors Targeting the Menin-MLL Interaction in MLL Related Leukemias: Competition With Texas Red Labeled MLL-derived Mutant Peptide; O00255; Menin + Texas Red MLL mutant peptide, fluorescence polarization; Potency, µM (highest dose often 61.6 µM), usual class: inhibitors; hit rate 0.23% among 270,000; active means well fitted inhibition curve with a large enough effect in the polarisation, with a control signal flat, not every such curve was filed as active; inconclusive means small, poorly fitted or top-dose-only effect, or effect the other way, or a change in a side signal; inactive means no such curve, though single readings can be large or run the other way; the % refers to the polarisation
Target sequence (O00255 whole entry, looked up): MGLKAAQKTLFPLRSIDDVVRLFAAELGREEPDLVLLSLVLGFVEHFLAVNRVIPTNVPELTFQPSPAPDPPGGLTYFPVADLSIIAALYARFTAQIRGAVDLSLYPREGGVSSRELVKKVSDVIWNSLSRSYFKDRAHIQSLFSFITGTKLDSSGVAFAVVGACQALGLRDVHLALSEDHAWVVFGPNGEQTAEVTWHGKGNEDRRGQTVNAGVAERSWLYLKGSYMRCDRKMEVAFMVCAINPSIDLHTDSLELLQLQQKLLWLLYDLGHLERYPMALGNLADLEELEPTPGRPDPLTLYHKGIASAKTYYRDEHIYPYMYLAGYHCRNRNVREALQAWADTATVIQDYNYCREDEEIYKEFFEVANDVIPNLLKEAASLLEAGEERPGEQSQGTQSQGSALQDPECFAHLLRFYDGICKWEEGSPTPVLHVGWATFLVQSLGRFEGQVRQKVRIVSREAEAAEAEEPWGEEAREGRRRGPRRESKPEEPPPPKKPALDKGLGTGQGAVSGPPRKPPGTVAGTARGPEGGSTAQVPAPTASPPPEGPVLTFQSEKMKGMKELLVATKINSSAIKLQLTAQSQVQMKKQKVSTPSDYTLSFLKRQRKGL
A number is an active result; [ ] = dose if it differs, or a comment. A selection: hits, their analogues and other compounds. The true share with any hit is near 1.1%.

COc1cccc([C@@H]2Oc3ccc(OC)cc3C[C@H]2OC(=O)N[C@H](C)C2CCCCC2)c1 was read as Menin-MLL FL inh inactive and Menin MLL FP TR inactive.
Screening CSc1ccccc1OCc1cc(C(=O)N(C)Cc2ccncn2)no1 returned CXXC DNA block inactive, KCNH2 3.1 inh inactive and hERG WT inh inactive.
`Cc1cc(Br)ccc1NC(=O)c1sc2ncnc(N3CCN(c4ccccn4)CC3)c2c1C` gave CXXC DNA block inactive, Menin-MLL FL inh inactive, KCNH2 3.1 inh -110.3, hERG WT inh -106.5 and Menin MLL FP TR inactive.
COc1ccc(/C=C/N(CCc2ccc(OC)c(OC)c2)C(=O)c2ccccn2)cc1 was read as Menin-MLL FL inh inactive[11.7 µM] and Menin MLL FP TR inconclusive.
Screening CSc1ccc(CN(C)CC(=O)Nc2ccc(C)cc2Br)cc1 returned CXXC DNA block inactive, Menin-MLL FL inh inactive, KCNH2 3.1 inh -153, hERG WT inh -148 and Menin MLL FP TR inactive.
`CCOc1ccc(OCc2ccc(C(=O)N/N=C(\C)c3ccccn3)cc2)cc1` gave CXXC DNA block inactive, Menin-MLL FL inh inactive, KCNH2 3.1 inh inactive, hERG WT inh -72 and Menin MLL FP TR inactive.
CCn1cc(/C=C(\NC(=O)c2ccccc2)C(=O)NCCN2CCOCC2)c2ccccc21 was read as KCNH2 3.1 inh inactive and hERG WT inh inactive.
For COc1cc2c(cc1OC)C(c1ccc(Cl)cc1)CC(=O)N2 (stereo not drawn) the results were CXXC DNA block inactive, Menin-MLL FL inh inactive, KCNH2 3.1 inh inactive, hERG WT inh inactive and Menin MLL FP TR inactive.
`CCCCOc1ccc(C2OC34CCCCC3C(C#N)(C#N)C2(C#N)C(=N)O4)cc1` (stereo not drawn) gave CXXC DNA block inactive, Menin-MLL FL inh inconclusive, KCNH2 3.1 inh inactive and hERG WT inh inactive.
Screening COCCn1c(SCC(=O)Nc2sc(C)c(C)c2C#N)nnc1C(C)C returned CXXC DNA block inactive, Menin-MLL FL inh inactive, KCNH2 3.1 inh -195, hERG WT inh inactive and Menin MLL FP TR inactive.
Screening COc1ccc(CN2CCN(Cc3cc(=O)oc4cc(C)ccc34)CC2)c(OC)c1OC returned CXXC DNA block inactive, Menin-MLL FL inh inactive, KCNH2 3.1 inh -100.0, hERG WT inh inconclusive and Menin MLL FP TR inconclusive.
For Cc1ccc(CNC(=O)CC2(CC3=NS(=O)(=O)c4ccccc4N3)CCCC2)cc1 the results were CXXC DNA block inactive, Menin-MLL FL inh inactive, KCNH2 3.1 inh -84.8, hERG WT inh inactive and Menin MLL FP TR inactive.
For COc1ccc(C(=O)OCC(=O)Nc2c(C)n(C)n(-c3ccccc3)c2=O)cc1OC the results were KCNH2 3.1 inh inactive and hERG WT inh inactive.
Screening COC(=O)[C@H]1C[C@H]2CC[C@H](O)C[C@H]2N1Cc1c(F)cccc1Cl returned Menin-MLL FL inh inactive and Menin MLL FP TR inactive.
`O=C(NC1CCCC1)C1CCCN1C(=O)Nc1ccccc1` (stereo not drawn) gave CXXC DNA block inactive, Menin-MLL FL inh inactive, KCNH2 3.1 inh -87, hERG WT inh inactive and Menin MLL FP TR inactive.
Screening COc1cc2c(cc1OC)C(C(=O)Nc1ccc(F)c(Cl)c1)CC(=O)N2 (stereo not drawn) returned CXXC DNA block inactive, Menin-MLL FL inh inactive, KCNH2 3.1 inh -110.2, hERG WT inh inactive and Menin MLL FP TR inactive.
For Fc1ccc2c(c1)Sc1ccc(Cl)cc1CC2N1CCN(CCC2OCCO2)CC1 (stereo not drawn) the results were KCNH2 3.1 inh -95.3 and hERG WT inh inactive.
COc1ccc(C2c3cc(OC)c(OC)cc3Cc3c4cc(OC)c(OC)cc4cc[n+]32)cc1OC (stereo not drawn) was read as Menin-MLL FL inh inconclusive and Menin MLL FP TR inactive.
`Cc1ccc(-n2cccn2)c(CN2CCCC(C(=O)c3ccc4c(c3)OCO4)C2)c1` (stereo not drawn) gave CXXC DNA block inactive, Menin-MLL FL inh inactive, KCNH2 3.1 inh -94, hERG WT inh inconclusive and Menin MLL FP TR inactive.
For C=CCN(c1ccc(C(=O)Nc2ccc3c(c2)OCO3)cc1)S(C)(=O)=O the results were CXXC DNA block inactive, Menin-MLL FL inh inactive, KCNH2 3.1 inh inactive, hERG WT inh inactive and Menin MLL FP TR inactive.
`Nc1nonc1-n1nnc(C(=O)N/N=C/c2ccc(OCc3cccc(Cl)c3)cc2)c1CN1CCCCC1` gave CXXC DNA block inactive, Menin-MLL FL inh inactive, KCNH2 3.1 inh inactive, hERG WT inh inactive and Menin MLL FP TR inactive.

Compound activity as filed in PubChem BioAssay.
